From PubChem BioAssay come the findings set out here.

The source made the active and inactive calls.

Test [1] can be described thus: binders of probe aFSTL3 on microarray, primary screen, stem cell growth factor project, biochemical, small-molecule microarray, fluorescence 635/667 (AID 1064).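 Also: measures binding of the biotinylated anti-FSTL3 antibody to printed compounds.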 To be noted: higher = more signal.
The nature of test [2]: binders from COS7 lysate, DM2A8 probe, primary screen, torsin A project, cell lysate, small-molecule microarray, fluorescence 635/667 (AID 1065). As to conditions: higher = more signal, COS7 lysate expressing mutant human TOR1A.
Test [3] in a line: binders of probe aFGF2 on microarray, primary screen, stem cell growth factor project, biochemical, small-molecule microarray, fluorescence 635/667 (AID 1067).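 Also: measures binding of biotinylated aFGF2 protein to printed compounds on slides; z-score merges feature fluorescence and signal-to-noise across triplicate slides.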 As to conditions: higher = more signal.
Test [4] is described as follows: binders of probe aFGF10 on microarray, primary screen, stem cell growth factor project, biochemical, small-molecule microarray, fluorescence 635/667 (AID 1071).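 Also: score merges 667 nm spot intensity and signal to noise from triplicate slides.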 As to conditions: higher = more signal.
For test [5], the target named is Neurogenic locus notch homolog protein 2 (Homo sapiens) (UniProt Q04721). Put plainly: Notch2 binders on small-molecule microarrays, primary screen, biochemical, small-molecule microarray, 635 nm fluorescence, stem cell growth factors (AID 1073). As to conditions: Notch2 binding, higher = more signal.
Sequence of Neurogenic locus notch homolog protein 2 (Homo sapiens) (Q04721 whole entry, looked up, canonical isoform): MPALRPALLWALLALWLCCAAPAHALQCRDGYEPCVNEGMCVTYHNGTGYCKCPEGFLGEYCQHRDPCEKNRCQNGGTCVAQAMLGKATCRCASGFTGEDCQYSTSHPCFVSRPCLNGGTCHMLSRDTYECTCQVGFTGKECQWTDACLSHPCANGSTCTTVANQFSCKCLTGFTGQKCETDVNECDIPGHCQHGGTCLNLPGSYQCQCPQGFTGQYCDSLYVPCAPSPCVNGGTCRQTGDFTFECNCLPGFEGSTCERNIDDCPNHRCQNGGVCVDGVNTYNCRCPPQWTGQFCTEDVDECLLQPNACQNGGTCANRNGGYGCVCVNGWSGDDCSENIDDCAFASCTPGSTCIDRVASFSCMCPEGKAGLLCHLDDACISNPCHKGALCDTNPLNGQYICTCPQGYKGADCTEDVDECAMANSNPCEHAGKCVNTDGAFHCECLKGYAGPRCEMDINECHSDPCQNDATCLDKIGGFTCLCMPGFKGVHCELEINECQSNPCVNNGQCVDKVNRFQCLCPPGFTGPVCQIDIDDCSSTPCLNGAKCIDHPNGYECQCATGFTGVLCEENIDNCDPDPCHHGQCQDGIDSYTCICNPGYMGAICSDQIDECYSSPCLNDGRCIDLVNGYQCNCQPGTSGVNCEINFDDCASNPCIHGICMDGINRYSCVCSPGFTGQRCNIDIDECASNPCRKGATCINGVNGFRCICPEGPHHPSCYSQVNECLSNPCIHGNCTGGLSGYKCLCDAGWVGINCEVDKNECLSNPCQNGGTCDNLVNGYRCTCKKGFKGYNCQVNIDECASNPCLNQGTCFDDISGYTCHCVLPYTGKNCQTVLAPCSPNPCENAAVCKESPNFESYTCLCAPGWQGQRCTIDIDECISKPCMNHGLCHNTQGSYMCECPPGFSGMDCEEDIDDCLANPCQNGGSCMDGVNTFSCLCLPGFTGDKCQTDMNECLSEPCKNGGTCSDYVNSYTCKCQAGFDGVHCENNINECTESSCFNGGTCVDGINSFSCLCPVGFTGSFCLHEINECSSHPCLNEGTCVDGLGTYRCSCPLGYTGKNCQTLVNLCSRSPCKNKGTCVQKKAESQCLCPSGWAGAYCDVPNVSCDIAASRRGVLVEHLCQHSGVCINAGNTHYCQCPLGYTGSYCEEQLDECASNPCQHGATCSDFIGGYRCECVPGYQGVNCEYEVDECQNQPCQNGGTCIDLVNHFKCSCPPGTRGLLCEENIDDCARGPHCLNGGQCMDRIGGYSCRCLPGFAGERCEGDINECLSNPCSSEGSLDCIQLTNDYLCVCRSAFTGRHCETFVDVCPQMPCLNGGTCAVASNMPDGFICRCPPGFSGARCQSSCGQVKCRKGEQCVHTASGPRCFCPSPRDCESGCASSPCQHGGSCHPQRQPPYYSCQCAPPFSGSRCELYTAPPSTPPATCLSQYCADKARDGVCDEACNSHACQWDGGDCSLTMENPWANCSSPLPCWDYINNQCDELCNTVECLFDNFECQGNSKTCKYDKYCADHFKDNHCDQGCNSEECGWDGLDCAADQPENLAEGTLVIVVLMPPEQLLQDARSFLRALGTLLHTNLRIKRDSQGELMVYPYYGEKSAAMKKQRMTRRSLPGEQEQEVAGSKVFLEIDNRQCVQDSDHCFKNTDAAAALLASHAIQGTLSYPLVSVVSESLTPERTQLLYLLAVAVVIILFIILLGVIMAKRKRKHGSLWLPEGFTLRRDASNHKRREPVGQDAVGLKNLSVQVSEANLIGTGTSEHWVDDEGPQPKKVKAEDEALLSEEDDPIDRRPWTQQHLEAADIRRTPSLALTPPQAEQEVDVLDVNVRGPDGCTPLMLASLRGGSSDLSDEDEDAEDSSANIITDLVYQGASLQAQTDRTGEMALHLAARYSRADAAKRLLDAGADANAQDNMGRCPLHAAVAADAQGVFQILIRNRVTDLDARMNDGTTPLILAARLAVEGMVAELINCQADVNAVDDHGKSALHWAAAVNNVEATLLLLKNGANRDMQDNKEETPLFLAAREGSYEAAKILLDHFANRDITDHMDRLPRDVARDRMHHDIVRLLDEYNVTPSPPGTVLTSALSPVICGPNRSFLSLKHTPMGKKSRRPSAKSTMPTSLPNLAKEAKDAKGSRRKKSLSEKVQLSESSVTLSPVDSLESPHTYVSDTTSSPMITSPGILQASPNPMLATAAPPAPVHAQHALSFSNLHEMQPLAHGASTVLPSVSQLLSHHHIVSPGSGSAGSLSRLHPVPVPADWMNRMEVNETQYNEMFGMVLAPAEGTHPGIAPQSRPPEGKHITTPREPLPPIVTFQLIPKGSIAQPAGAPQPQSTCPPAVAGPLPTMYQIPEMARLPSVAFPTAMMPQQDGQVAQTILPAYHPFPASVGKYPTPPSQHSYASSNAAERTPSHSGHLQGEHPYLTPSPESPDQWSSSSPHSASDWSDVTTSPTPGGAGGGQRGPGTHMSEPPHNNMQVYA
The target of test [6] is Pro-neuregulin-1, membrane-bound isoform (Homo sapiens) (UniProt Q02297). Briefly: NRG1 binders on small-molecule microarrays, primary screen, psychiatric disease protein project, biochemical, small-molecule microarray, fluorescence 635/667 (AID 1075).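 Also: score combines 667 nm spot fluorescence with signal to noise.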 As to conditions: NRG1 binding, 635 nm fluorescence, higher = more signal.
Sequence of Pro-neuregulin-1, membrane-bound isoform (Homo sapiens) (Q02297 whole entry, looked up, the tested form may be a part, canonical isoform): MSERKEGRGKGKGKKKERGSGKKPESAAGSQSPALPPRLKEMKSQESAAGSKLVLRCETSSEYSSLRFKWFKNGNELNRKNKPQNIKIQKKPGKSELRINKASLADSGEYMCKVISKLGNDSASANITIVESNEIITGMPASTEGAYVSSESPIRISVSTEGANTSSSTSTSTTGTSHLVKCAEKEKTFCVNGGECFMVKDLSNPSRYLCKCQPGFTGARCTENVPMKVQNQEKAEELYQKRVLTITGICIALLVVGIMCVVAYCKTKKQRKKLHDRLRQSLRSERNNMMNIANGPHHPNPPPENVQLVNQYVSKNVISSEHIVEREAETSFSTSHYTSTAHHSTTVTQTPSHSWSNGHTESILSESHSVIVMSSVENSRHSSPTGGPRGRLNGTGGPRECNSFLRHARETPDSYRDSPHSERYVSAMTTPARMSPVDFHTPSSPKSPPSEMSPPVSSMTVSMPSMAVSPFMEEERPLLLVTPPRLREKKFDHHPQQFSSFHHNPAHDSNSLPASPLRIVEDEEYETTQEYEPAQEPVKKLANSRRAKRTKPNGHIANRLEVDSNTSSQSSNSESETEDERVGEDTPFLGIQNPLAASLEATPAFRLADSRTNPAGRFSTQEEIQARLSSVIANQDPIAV
Test [7] has as its system Neuregulin-1 EGF-like domain. Briefly: binders of neuregulin-1 EGF-like domain, primary screen, biochemical, small-molecule microarray, 635 nm fluorescence (AID 1081).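 Also: binding of the protein to compounds printed on small-molecule microarray slides.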 To be noted: small-molecule microarray binding, higher = more signal.
A short description of test [8]: FRG1 promoter luciferase signal modulators, primary screen, FRG1 inhibition for FSHD, cell-based, C2C12 myotubes, firefly/Renilla luciferase, luminescence (AID 1084). As to conditions: higher = more signal, called active from +8 up or from −8 down.
The nature of test [9]: binders of probe aFST on microarray, primary screen, stem cell growth factor project, biochemical, small-molecule microarray, fluorescence 635/667 (AID 1086).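 Also: score merges 667 nm fluorescence with signal-to-noise of each printed compound spot.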 To be noted: higher = more signal.
Test [10] can be described thus: binders of probe aHhip on microarray, primary screen, stem cell growth factor project, biochemical, small-molecule microarray, fluorescence 635/667 (AID 1087).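 Also: score merges spot fluorescence at 667nm with spot signal to noise ratio.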 As to conditions: higher = more signal.

With `CC1CC/C=C\[C@H]2OC34C=CCN(CCN5CCOCC5)C(=O)[C@H]3N(CCCCCCO)C(=O)[C@@H]4C2C(=O)O1` (stereo not given in full), the composite z-score in test [1] was -0.0847; in [2], -0.686; in [3], -0.129; in [4] it was -0.445; in test [5], -0.894; in test [6], -0.539. Moreover, the composite z-score was 1.44 in test [7], -0.493 in test [9] and -0.171 in test [10]. For the same molecule, the z-score in test [8] is 0.647 (inactive).

With `CN(C)C(=O)[C@]1(Cc2ccccc2)N=C(c2ccc(OCCCO)cc2)O[C@@H]1c1ccccc1`, the composite z-score in test [1] was -0.129; in [2], 0.984; in test [3] it was 0.0376; in test [4], 1.08; in test [5], 1.46; in test [6], 1.78. Also, the results for the composite z-score in test [7], in test [9] and in test [10] were 1.28, 0.952 and 0.127, respectively. Besides, in test [8], the z-score is -0.306 (inactive).

`CCOC(=O)C[C@H]1[C@H](OC(=O)c2ccc(C(=O)c3ccccc3)cc2)[C@@H](NC(=O)c2ccc3ccccc3c2)c2cc(OCCCO)ccc2N1C(=O)c1ccc2ccccc2n1`: the composite z-score was -0.432 in [1]; 0.761 in test [2]; -0.101 in [3]; 0.746 in test [4]; 0.5 in [5]; 0.43 in [6]. In addition, the composite z-score in test [7] was 0.53; in test [9], 0.392; in test [10] it was -0.151. Further, in [8], the z-score was 0.476 (inactive).

Turning to `NCCCC[C@@H]1NC(=O)[C@H]2C[C@@H](C(=O)O)[C@@H](c3cccc(OCCO)c3)N2C1=O`, the composite z-score was 1.34 in [1]; 1.57 in test [2]; 0.097 in test [3]; 0.856 in test [4]; 1.61 in test [5]; 2.05 in [6]. The results for the composite z-score in [7], in test [9] and in [10] were 1.4, 2.16 and -0.0474, respectively. The z-score in [8] is 0.805 (inactive).

As to `[N-]=[N+]=NCc1ccccc1C[C@]1(C(=O)NCc2ccccc2)N=C(c2ccc(OCCCO)cc2)O[C@H]1c1ccccc1CN=[N+]=[N-]`, the composite z-score is 1.79 in [1]; 0.227 in [2]; 0.14 in [3]; 0.0819 in test [4]; 1.13 in test [5]; 1.73 in test [6]. Also, the composite z-score was 1.16 in test [7], 0.654 in test [9] and -0.082 in test [10]. Besides, in test [8], the z-score was 0.976 (inactive).

Take `CC(C)C[C@H]1NC(=O)[C@@H](C)NC(=O)[C@@]23C(=O)N[C@@H](Cc4ccccc4)C2[C@H](C)[C@@]2(C)O[C@H]2C3/C=C/C/C=C\CNC1=O` (stereo not given in full): the composite z-score in test [1] was -0.112; in test [2] it was -0.0039; in test [3], -0.185; in test [4], 0.346; in test [5] it was 0.125; in [6], 0.483. Moreover, the composite z-score was 0.798 in test [7], -0.141 in test [9] and -0.121 in test [10]. For the same molecule, in [8], the z-score is 1.85 (inactive).

As for `C[C@H]1NC(=O)C([C@@H](C)OCc2ccccc2)NC(=O)[C@@]23C(=O)N[C@@H](Cc4ccccc4)C2[C@H](C)[C@@]2(C)O[C@H]2C3/C=C/C/C=C\CNC1=O` (stereo not given in full), the composite z-score in test [1] is -0.265; in test [2], 0.0677; in test [3] it was -0.183; in test [4], 0.817; in test [5], -0.363; in [6], -0.341. For the same molecule, the composite z-score is 0.989 in test [7], -0.407 in test [9] and -0.0324 in test [10]. In addition, the z-score in [8] was 0.493 (inactive).

Take `CCCCC(=C=CC[C@H](O)c1ccc(OCCO)cc1)C[C@H](O)c1ccccn1`: the composite z-score in test [1] was -0.199; in test [2] it was 0.342; in test [3], -0.109; in [4], 0.694; in [5], 0.356; in test [6], 1.47. Besides, the composite z-score came to 1.14 in test [7], 0.763 in [9] and 0.0854 in test [10]. In addition, in test [8], the z-score is -0.865 (inactive).

In the case of `COCCOC(=O)N1C(=O)[C@@]2(c3cc(C#CCCO)ccc31)[C@H](c1ccc(O)cc1)N1[C@H](c3ccccc3)[C@H](c3ccccc3)OC(=O)[C@H]1[C@@H]2C(=O)N1CCc2cc(OC)c(OC)cc2C1`, the composite z-score in test [1] is 0.0104; in test [2], 0.366; in test [3], -0.0004; in test [4], 0.525; in test [5], 1.36; in test [6] it was 1.04. In addition, the composite z-score in test [7] is 1.32; in [9] it was 0.411; in test [10], -0.271. The z-score in [8] was -0.994 (inactive).

On to `COCC(=C=CC[C@@H](O)c1ccc(OCCO)cc1)C[C@@H](O)COCc1ccccc1`, for which the composite z-score in test [1] is 0.158; in test [2], -0.187; in test [3] it was -0.015; in [4], 0.734; in test [5] it was 0.726; in [6], 1.11. In addition, the results for the composite z-score in test [7], in test [9] and in test [10] were 1.07, 0.543 and 0.111, respectively. Further, the z-score in test [8] is -1.1 (inactive).

As for `COC(=O)c1c(CC[C@@H](CO)NC(=O)N[C@@H](Cc2ccccc2)Cn2cc(-c3cncn3C)nn2)oc(C(C)=O)c1C(=O)OC`, the composite z-score in [1] is -0.42; in test [2], 0.259; in test [3] it was -0.129; in test [4] it was 0.716; in test [5] it was -0.451; in test [6], 1.67. Besides, the composite z-score in test [7] is 1.29; in [9], 0.0625; in test [10], -0.0401. In test [8], the z-score is 0.691 (inactive).

In the case of `COCCOC(=O)N1C(=O)[C@@]2(c3cc(C#CCC(C(=O)OC)C(=O)OC)ccc31)[C@H](c1ccc(OCCO)cc1)N1[C@H](c3ccccc3)[C@H](c3ccccc3)OC(=O)[C@H]1[C@@H]2C(=O)N1CCCCCCC1`, the composite z-score in test [1] is 3.74; in test [2], 1.64; in [3], 0.671; in test [4] it was 0.304; in [5] it was 1.37; in [6], 0.812. In addition, the composite z-score was 1.3 in test [7], 3.32 in [9] and 3.43 in test [10]. Also, the z-score in test [8] is 0.562 (inactive).

For the molecule `COCC(=C=CC[C@@H](O)c1cccc(OCCO)c1)C[C@@H](O)COCc1ccccc1`, the composite z-score in [1] is 0.506; in test [2] it was 1.35; in [3], 0.0918; in test [4], 0.718; in [5], -0.157; in test [6] it was 2.11. For the same molecule, the composite z-score in test [7] was 0.974; in test [9], 1.96; in test [10], -0.169. For the same molecule, the z-score in test [8] was -0.631 (inactive).

Take `N#Cc1ccc(C(O)C2C=CC3C(=O)NC(=O)C3N2Nc2ccccn2)cc1` (stereo not given): the composite z-score in test [1] is -0.0872; in [2], -0.013; in test [3], -0.0692; in test [4] it was 0.311; in test [5] it was 0.905; in test [6], 1.41. The composite z-score was found to be 0.511 in [7], 0.12 in test [9] and 0.113 in test [10]. In addition, the z-score in test [8] was -0.0581 (inactive).

For `C[C@H]1C2[C@H](Cc3ccccc3)NC(=O)[C@]23C(=O)NCC(=O)N2CCC[C@H]2C(=O)NC/C=C\C/C=C/C3[C@@H]2O[C@]12C` (stereo not given in full), the composite z-score in test [1] was -0.376; in [2] it was 0.171; in test [3], -0.087; in [4], 0.557; in test [5] it was 0.726; in test [6], -0.139. The composite z-score was -0.0828 in test [7], -0.274 in [9] and 0.123 in test [10]. Further, the z-score in test [8] was 0.276 (inactive).

Consider `CN(C)CCCC[C@@H]1NC(=O)[C@H]2C[C@@H](C(=O)NCc3ccc(F)cc3)[C@@H](c3ccc(O)cc3)N2C1=O`, for which the composite z-score was 0.0653 in [1]; 0.412 in test [2]; -0.0904 in test [3]; 0.268 in [4]; 0.201 in [5]; 0.865 in [6]. The composite z-score was 1.25 in [7], -0.0224 in test [9] and 0.028 in test [10]. Moreover, the z-score in [8] was 1.07 (inactive).
